Results published in ChEMBL document CHEMBL3988442, “University of Dundee, Small-Polar-MMV Screening Library” (2021).
Out of some 48,000 compounds screened, about 13,000 (27%) showed an effect of 50% or more. The list shows a part of the results.

The molecules below were run on Wolbachia pipientis (assay: Anti-Wolbachia Cell-Based Screen). Conditions: 5 µM.
Type: functional
Parameters: scale not given: in the data most compounds retested in dose-response had high values

SMILES | Percent Effect
COc1ccc(OCC(=O)NS(=O)(=O)c2ccc(Br)s2)cc1 | 71.28%
Cc1cc(C(=O)N2C[C@H](CO)C[C@H](CN3CCOCC3)C2)cnc1C | 8.759%
CCC(C)(C)NC(=O)COC(=O)c1cc(C)ccc1NC(=O)N(C)C | -1.36%
Cc1nc(CN2CCCC(NCc3cccc4ccccc34)C2)no1 (stereo not given) | 107.2%
c1cc(-c2noc([C@@H]3CCCN3CC3CC3)n2)cc(N2CCCC2)n1 | 1.663%
CCc1nc(C)c(C(=O)N(C)Cc2cnn(-c3cccc(OC)c3)c2)s1 | -4.854%
N#Cc1cn(CCN2CCc3ccccc3C2)c(=O)[nH]c1=O | -7.012%
CC1CN(C)c2ccccc2CN1C(=O)c1ccc[nH]1 (stereo not given) | -9.61%
CCC(=O)N1CCC(Oc2ccc(C(=O)NCCN(C)C)cc2Cl)CC1 | 19.63%
CS(=O)(=O)Nc1cnn(Cc2cccc(Cl)c2)c1 | 81.71%
CCN(Cc1ccc2c(c1)OCO2)C(=O)NC(C)Cn1cccn1 (stereo not given) | 4.631%
COc1ccc(-c2ccncc2)cc1CNC1CCCC1 | -7.134%
Cc1nc(-c2ccccc2)sc1CSC(C)C(N)=O (stereo not given) | -3.877%
N#Cc1c(SCCN2CCCCC2)sc2c(O)cc(O)nc12 | 98.27%
COCCN1CCN(C(=O)c2ccc(COC)o2)[C@H]2CS(=O)(=O)C[C@H]21 | 7.213%
Cc1ccc(CN2CCOC3(COCCN(C(C)C)C3)C2)s1.O=C(O)C(F)(F)F.O=C(O)C(F)(F)F (stereo not given) | -2.418%
Cc1ccc(C(=O)N2CCCN(Cc3cscn3)CC2)o1 | 108%
O=C(CCOc1ccccc1F)N1CCOCC1 | 105.4%
Cc1cnn(CC2CN(CC(=O)N(C)Cc3cccs3)CCO2)c1 (stereo not given) | -3.9%
Nc1nccc(N2CCCC(CO)(CCOc3ccccc3)C2)n1 (stereo not given) | -20.36%
Cc1ccc(S(=O)(=O)NC(=O)c2cccc3c2OCCO3)c(C)c1 | -13.25%
Cn1cccc(NC(=O)N2CCC(Cc3ccccc3)C2)c1=O (stereo not given) | 25.6%
CCC(CC)NC(=O)Cn1cc(C(N)=O)c(-c2ccccc2)n1 | -10.51%
CN1CC2(CCCN(C(=O)c3cnc4ccc(F)cc4c3O)C2)OC1=O (stereo not given) | -10.25%

SMILES | Percent Effect
CC(Cc1ccco1)NC(=O)CSc1nnc[nH]1 (stereo not given) | -0.3206%
O=C1CNc2ncnc(Nc3cnn(Cc4cccc(F)c4)c3)c2N1 | 115.2%
Cn1ccnc1SCCNC1CCN(c2ncccn2)CC1 | 12.3%
Cn1cc(-c2ncnc3c2CCN(C(=O)c2cscn2)CC3)cn1 | 121.2%
Cc1nccn1-c1cccc(C2CCCN(C3CCCCC3)C2)n1 (stereo not given) | -27.27%
Cc1cc(NC(=O)CN2CCCC2c2noc(C(C)C)n2)n(C)n1 (stereo not given) | -5.63%
COc1ccc(CC(=O)N2CCCC(Cn3cc(CN)nn3)C2)cc1 (stereo not given) | -29.22%
COCCn1cc(NCc2c[nH]nc2-c2ccc(OC)cc2)cn1 | -43.6%
COCC1CN(C(=O)Cc2ccsc2)Cc2c1cnn2C (stereo not given) | -19.19%
CSCc1cccc(S(=O)(=O)NCCCn2ccnc2)c1 | -11.24%
COCCN(Cc1ccc(OC)nc1)Cc1cccs1 | 6.12%
O=C(O)C(F)(F)F.O=C(O)C(F)(F)F.c1cnc(N2CCOC3(CCCN(c4cnccn4)C3)C2)nc1 (stereo not given) | -4.65%
O=C(Cc1ccccn1)N1CCc2nc(-c3cnccn3)nc(O)c2C1 | -13.11%
Cc1c(C(=O)NC(C)CC(=O)c2cccs2)cnn1C (stereo not given) | 85.26%
CCc1ccc(C(=O)N2CCCC(n3cncn3)C2)o1 (stereo not given) | -14.61%
Cc1nnc(NC(=O)NCc2ccc(OC3CCCC3)nc2)s1 | 94.72%
CCC(CC)c1cc(CNC(=O)N2CCOCC2CC)on1 (stereo not given) | 8.113%
NCc1ccc(N2CCN(c3ncccn3)CC2)c(F)c1 | 3.698%
Cc1nc(CN(C)C2CCN(Cc3ccc4c(c3)OCCO4)C2)no1 (stereo not given) | -0.871%
CCOc1cccc2c1OCC(C(=O)NS(=O)(=O)Cc1ccccc1)=C2 | -3.971%
CCN(Cc1cnn(C)c1)C(=O)c1cc2ccccc2c(=O)[nH]1 | 2.375%
CCN1CCN(CCNc2nc3ccc(C)cc3c(=O)n2C)CC1 | 1.756%
CCNC(=O)N(C)CCCc1n[nH]c(N)c1C#N | -6.653%
Cc1ccc(C(=O)N2CC(=O)N(Cc3cccs3)CC(O)C2)cc1 (stereo not given) | 76.19%

SMILES | Percent Effect
COc1cccc(S(=O)(=O)Cc2cc(C)on2)c1 | -2.252%
CCC(=O)N1CCC(Cc2nccnc2Nc2ccccn2)CC1 | 7.091%
CCSCC(C)NCc1nn(C)c2ccc(C)cc12 (stereo not given) | -30.17%
O=S(=O)(NCC1CCN(c2cnccn2)CC1)c1c(F)cccc1F | -13.03%
COCCC(=O)N1CCC2(CN(Cc3cccc(Cl)c3)C2)C1 | 20.7%
COc1cc(F)c(C(C)NC(=O)c2cccnc2C)cc1OC (stereo not given) | -13.32%
CCNC(=O)[C@@H]1C[C@H](N)CN1C(=O)c1cccc(CCC(C)(C)O)c1 | 102.7%
Cc1ccc(NC(=O)CS(=O)(=O)NC2CCC(C)CC2)nc1 (stereo not given) | 0.19%
O=S(=O)(CC1CCCCC1)NCc1ccc(O)nc1 | -3.814%
Cc1noc(C)c1CNC(=O)Nc1ccc(N2CCOC2=O)cc1 | 99.13%
CN(CCC#N)C(=O)CN1CCCC1c1cccs1 (stereo not given) | -24.43%
COc1c(C2CCCN2C(=O)c2ccoc2C)c(C)nn1C (stereo not given) | -17.99%
COCCN1CCCC1c1ccnc(-c2ccccc2)n1 (stereo not given) | 120.2%
COc1cccc(-c2noc(C3CCN(Cc4ccccc4C)C3)n2)c1.Cl (stereo not given) | 79.37%
COc1ccc(CN2CCCC(Nc3cccc(F)c3)C2)cc1O (stereo not given) | -4.671%
Cc1cnc(C(=O)N2CCCC(n3cncn3)C2)cn1 (stereo not given) | 95.37%
CC(C)(C)c1csc(CNC(=O)C2NCCc3[nH]cnc32)n1 (stereo not given) | -12.08%
Cc1ccc(C(=O)N2CCN(CCCSCC#N)CC2)cc1F | 105.3%
O=C(NC1CC1)N1CCc2ncnc(-c3ccncc3)c2CC1.O=C(O)C(F)(F)F | -17.44%
Cc1c(F)cc(C(=O)O)cc1S(=O)(=O)Nc1cccc(C(F)F)c1 | -21.42%
Cc1cccc(CNC(CN2CCN(C)CC2)c2ccccc2)c1 (stereo not given) | 16.68%
N#Cc1ccc(N2CCC3(CCCN(c4ccccn4)C3)C2)nc1.O=C(O)C(F)(F)F (stereo not given) | -3.068%
